# Test results published in PubChem BioAssay AID1159580 (chemical genetic matrix, 2015).
# Out of some 5,500 compounds screened, about 2,000 (36%) were called active. Inconclusive results (about 18%) are left out. This is one part of the list. Unmarked numbers belong to inactive results. Rule as the data show it: active = normalized growth mostly below about 0.91 (no sharp cut-off); inconclusive = no clear call, values can overlap the other calls; inactive = mostly above about 0.92.
# Experiment: chemical genetic growth profiling, strain panel (AID 1159580);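 also: tested at 20 µM; growth read once vehicle control cultures reached saturation at 30 °C; 1 = growth at the plate median or of vehicle wells; lower values mean less growth of the strain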
# Conditions: growth OD
smiles,measurement,setting,value
COC(=O)Nc1nc2ccc(Sc3ccccc3)cc2[nH]1,normalized growth,"S. cerevisiae deletion strains, locus YJR075W, strain HOC1, active compounds read low",0.982
same,normalized growth,"S. cerevisiae deletion strains, locus YKL009W, strain mrt4, active compounds read low",0.951
same,normalized growth,"S. cerevisiae deletion strains, locus YKL068W, active compounds read low",0.996
same,normalized growth,"S. cerevisiae deletion strains, locus YKL085W, strain MDH1 (second series), active compounds read low",0.959
same,normalized growth,"S. cerevisiae deletion strains, locus YKL085W, strain MDH1, active compounds read low",0.959
same,normalized growth,"S. cerevisiae deletion strains, locus YKL160W, strain elf1, active compounds read low",0.997
same,normalized growth,"S. cerevisiae deletion strains, locus YKL190W, strain CNB1, active compounds read low",0.996
same,normalized growth,"S. cerevisiae deletion strains, locus YKR001C, strain vps1, active compounds read low",0.978
same,normalized growth,"S. cerevisiae deletion strains, locus YKR026C, strain gcn3, active compounds read low",0.98
same,normalized growth,"S. cerevisiae deletion strains, locus YKR091W, strain srl3, active compounds read low",1.01
same,normalized growth,"S. cerevisiae deletion strains, locus YLL001W, strain dnm1, active compounds read low",1
same,normalized growth,"S. cerevisiae deletion strains, locus YLL026W, active compounds read low",0.992
same,normalized growth,"S. cerevisiae deletion strains, locus YLL041C, strain sdh2, active compounds read low",0.989
same,normalized growth,"S. cerevisiae deletion strains, locus YLR027C, strain aat2, active compounds read low",0.995
same,normalized growth,"S. cerevisiae deletion strains, locus YLR039C, strain RIC1, active compounds read low",0.95
same,normalized growth,"S. cerevisiae deletion strains, locus YLR058C, strain SHM2, active compounds read low",0.996
same,normalized growth,"S. cerevisiae deletion strains, locus YLR102C, strain apc9, active compounds read low",1
same,normalized growth,"S. cerevisiae deletion strains, locus YLR113W, strain HOG1, active compounds read low",0.957
same,normalized growth,"S. cerevisiae deletion strains, locus YLR221C, strain rsa3, active compounds read low",0.992
same,normalized growth,"S. cerevisiae deletion strains, locus YLR258W, strain gsy2, active compounds read low",0.99
same,normalized growth,"S. cerevisiae deletion strains, locus YLR262C, strain YPT6 (second series), active compounds read low",0.921
same,normalized growth,"S. cerevisiae deletion strains, locus YLR262C, strain YPT6, active compounds read low",0.965
same,normalized growth,"S. cerevisiae deletion strains, locus YLR268W, strain sec22, active compounds read low",1.01
same,normalized growth,"S. cerevisiae deletion strains, locus YLR320W, strain mms22, active compounds read low",0.998
same,normalized growth,"S. cerevisiae deletion strains, locus YLR330W, strain CHS5, active compounds read low",0.994
same,normalized growth,"S. cerevisiae deletion strains, locus YLR342W, strain FKS1 (second series), active compounds read low",0.93
same,normalized growth,"S. cerevisiae deletion strains, locus YLR342W, strain FKS1, active compounds read low",0.983
same,normalized growth,"S. cerevisiae deletion strains, locus YLR357W, strain rsc2, active compounds read low",0.951
same,normalized growth,"S. cerevisiae deletion strains, locus YLR370C, strain arc18, active compounds read low",1
same,normalized growth,"S. cerevisiae deletion strains, locus YLR371W, strain rom2, active compounds read low",1.01
same,normalized growth,"S. cerevisiae deletion strains, locus YLR384C, strain iki3, active compounds read low",0.996
same,normalized growth,"S. cerevisiae deletion strains, locus YLR418C, strain cdc73, active compounds read low",0.918
same,normalized growth,"S. cerevisiae deletion strains, locus YML016C, strain PPZ1, active compounds read low",0.989
same,normalized growth,"S. cerevisiae deletion strains, locus YML032C, strain rad52, active compounds read low",1
same,normalized growth,"S. cerevisiae deletion strains, locus YML120C, strain ndi1, active compounds read low",0.98
same,normalized growth,"S. cerevisiae deletion strains, locus YML124C, strain tub3, active compounds read low",0.181 (active)
same,normalized growth,"S. cerevisiae deletion strains, locus YMR058W, strain fet3, active compounds read low",0.994
same,normalized growth,"S. cerevisiae deletion strains, locus YMR078C, strain ctf18, active compounds read low",1.01
same,normalized growth,"S. cerevisiae deletion strains, locus YMR125W, strain sto1, active compounds read low",0.984
same,normalized growth,"S. cerevisiae deletion strains, locus YMR129W, active compounds read low",1
same,normalized growth,"S. cerevisiae deletion strains, locus YMR205C, strain PFK2, active compounds read low",0.988
same,normalized growth,"S. cerevisiae deletion strains, locus YMR223W, strain ubp8, active compounds read low",0.968
same,normalized growth,"S. cerevisiae deletion strains, locus YMR231W, strain pep5, active compounds read low",0.984
same,normalized growth,"S. cerevisiae deletion strains, locus YMR263W, strain SAP30, active compounds read low",0.973
same,normalized growth,"S. cerevisiae deletion strains, locus YMR307W, strain GAS1, active compounds read low",0.974
same,normalized growth,"S. cerevisiae deletion strains, locus YNL067W, strain RPL9B, active compounds read low",0.996
same,normalized growth,"S. cerevisiae deletion strains, locus YNL071W, strain lat1, active compounds read low",0.988
same,normalized growth,"S. cerevisiae deletion strains, locus YNL128W, strain TEP1, active compounds read low",1.01
same,normalized growth,"S. cerevisiae deletion strains, locus YNL153C, strain GIM3, active compounds read low",0.0686 (active)
same,normalized growth,"S. cerevisiae deletion strains, locus YNL183C, strain NPR1, active compounds read low",0.893
same,normalized growth,"S. cerevisiae deletion strains, locus YNL209W, strain ssb2, active compounds read low",1.01
same,normalized growth,"S. cerevisiae deletion strains, locus YNL233W, strain BNI4, active compounds read low",0.977
same,normalized growth,"S. cerevisiae deletion strains, locus YNL248C, strain rpa49, active compounds read low",0.999
same,normalized growth,"S. cerevisiae deletion strains, locus YNL250W, strain rad50, active compounds read low",1
same,normalized growth,"S. cerevisiae deletion strains, locus YNL271C, strain bni1, active compounds read low",1.01
same,normalized growth,"S. cerevisiae deletion strains, locus YNL298W, strain CLA4, active compounds read low",0.99
same,normalized growth,"S. cerevisiae deletion strains, locus YNL307C, strain MCK1, active compounds read low",0.993
same,normalized growth,"S. cerevisiae deletion strains, locus YNL322C, strain KRE1 (second series), active compounds read low",0.988
same,normalized growth,"S. cerevisiae deletion strains, locus YNL322C, strain KRE1, active compounds read low",1
same,normalized growth,"S. cerevisiae deletion strains, locus YNR049C, strain mso1, active compounds read low",0.997
same,normalized growth,"S. cerevisiae deletion strains, locus YNR052C, strain pop2, active compounds read low",1
same,normalized growth,"S. cerevisiae deletion strains, locus YOL006C, strain TOP1, active compounds read low",0.981
same,normalized growth,"S. cerevisiae deletion strains, locus YOL012C, strain htz1",0.49
same,normalized growth,"S. cerevisiae deletion strains, locus YOL147C, strain pex11, active compounds read low",0.996
same,normalized growth,"S. cerevisiae deletion strains, locus YOR001W, strain rrp6, active compounds read low",0.985
same,normalized growth,"S. cerevisiae deletion strains, locus YOR061W, strain CKA2, active compounds read low",0.994
same,normalized growth,"S. cerevisiae deletion strains, locus YOR069W, strain VPS5, active compounds read low",1
same,normalized growth,"S. cerevisiae deletion strains, locus YOR070C, strain gyp1, active compounds read low",0.99
same,normalized growth,"S. cerevisiae deletion strains, locus YOR080W, strain dia2, active compounds read low",0.993
same,normalized growth,"S. cerevisiae deletion strains, locus YOR083W, strain WHI5, active compounds read low",0.976
same,normalized growth,"S. cerevisiae deletion strains, locus YOR106W, strain vam3, active compounds read low",0.972
same,normalized growth,"S. cerevisiae deletion strains, locus YOR136W, strain idh2, active compounds read low",0.993
same,normalized growth,"S. cerevisiae deletion strains, locus YOR144C, strain elg1, active compounds read low",1
same,normalized growth,"S. cerevisiae deletion strains, locus YOR184W, strain ser1, active compounds read low",0.984
same,normalized growth,"S. cerevisiae deletion strains, locus YOR231W, strain MKK1, active compounds read low",0.973
same,normalized growth,"S. cerevisiae deletion strains, locus YOR265W, strain rbl2, active compounds read low",0.982
same,normalized growth,"S. cerevisiae deletion strains, locus YOR270C, strain vph1, active compounds read low",0.991
same,normalized growth,"S. cerevisiae deletion strains, locus YOR290C, strain snf2, active compounds read low",0.993
same,normalized growth,"S. cerevisiae deletion strains, locus YOR316C, strain cot1, active compounds read low",0.998
same,normalized growth,"S. cerevisiae deletion strains, locus YPL051W, strain arl3, active compounds read low",0.996
same,normalized growth,"S. cerevisiae deletion strains, locus YPL055C, strain LGE1, active compounds read low",0.953
same,normalized growth,"S. cerevisiae deletion strains, locus YPL078C, strain atp4, active compounds read low",0.994
same,normalized growth,"S. cerevisiae deletion strains, locus YPL106C, strain sse1, active compounds read low",1.08
same,normalized growth,"S. cerevisiae deletion strains, locus YPL240C, strain hsp82, active compounds read low",1
same,normalized growth,"S. cerevisiae deletion strains, locus YPL241C, strain CIN2, active compounds read low",0.0715 (active)
same,normalized growth,"S. cerevisiae deletion strains, locus YPL256C, strain CLN2, active compounds read low",0.959
same,normalized growth,"S. cerevisiae deletion strains, locus YPR119W, strain clb2, active compounds read low",1
same,normalized growth,"S. cerevisiae deletion strains, locus YPR141C, strain kar3, active compounds read low",1.02
same,normalized growth,"S. cerevisiae deletion strains, locus YPR163C, strain tif3, active compounds read low",0.986
same,normalized growth,"S. cerevisiae deletion strains, locus YPR167C, strain met16, active compounds read low",1
same,normalized growth,"S. cerevisiae deletion strains, strain wtn01, active compounds read low",0.998
same,normalized growth,"S. cerevisiae strains, strain wild type, active compounds read low",0.997
